Measured values from the supplement of paper PMC9877034.
Counter-ions that a name gives are not always drawn. Over roughly 1,000 compounds, “cFRET/donor change relative to DMSO, normalised to beta-lapachone positive control (supercomplex I-IV assembly)” has its median near 0.18; the lowest 2% begin near -1. What follows is part of a selection rich in the lowest values, with near analogues and random picks from the rest.

The compounds below were run on C2C12 (NDUFB8-AcGFP / COX8A-DsRed-Monomer FRET reporter) (assay: cFRET/donor change relative to DMSO, normalised to beta-lapachone positive control (supercomplex I-IV assembly) (fraction of beta-lapachone effect); higher = more respiratory supercomplex assembly). Conditions: 40 µM; 24 h.
Description: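 Cells were treated with 40 uM compound for 24 h and imaged on an IN Cell Analyzer 6000. Corrected FRET was divided by donor signal (cFRET/donor) and measured in two replicate experiments. The score is (mean cFRET/donor of compound - mean DMSO) / (mean beta-lapachone 40 uM - mean DMSO). Compounds flagged for prominent cell death, abnormal morphology or decreased cell number were excluded.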
`Cc1cccc(-c2[nH]ncc2-c2ccc3ncccc3n2)n1` gave a cFRET/donor change of 0.0385.
`O=C(O)/C=C/c1cnc[nH]1` [4-Imidazoleacrylic acid] showed a cFRET/donor change of 0.18.
`Cn1ccc2cc3c(cc21)CCN3C(=O)Nc1cccnc1` was tested, and the cFRET/donor change was -0.716.
Compound `CC(C(O)c1ccc(O)cc1)N1CCC(Cc2ccccc2)CC1` (configuration not stated) [Ifenprodil tartrate] has a cFRET/donor change of 0.529.
Compound `O=C1N=C(O)NC1(c1ccccc1)c1ccccc1` [Phenytoin sodium] has a cFRET/donor change of 0.149.
In the case of `CN1Cc2c(N)cccc2C(c2ccccc2)C1` (configuration not stated) [Nomifensine maleate], the cFRET/donor change is reported as -0.996.
With `O=C1/C(=C/c2cccs2)CC/C1=C\c1cccs1` the cFRET/donor change was 0.584.
`C[N+](C)(C)CCO.[Br-]` [Choline bromide] was tested, and the cFRET/donor change was 0.313.
For `CO[C@H]1C[C@@H]2CC[C@@H](C)[C@@](O)(O2)C(=O)C(=O)N2CCCC[C@H]2C(=O)O[C@H]([C@H](C)C[C@@H]2CC[C@@H](OC(=O)C(C)(CO)CO)[C@H](OC)C2)CC(=O)[C@H](C)/C=C(\C)[C@@H](O)[C@@H](OC)C(=O)[C@H](C)C[C@H](C)/C=C/C=C/C=C/1C` [Temsirolimus], the cFRET/donor change was -0.55.
Work on `COc1cc(OC)c(C=C2C(=O)Nc3ccccc32)c(OC)c1` yielded a cFRET/donor change of 0.382.
Work on `CN(C)c1cc2c(Nc3ccc4c(cnn4Cc4ccccc4)c3)ncnc2cn1` yielded a cFRET/donor change of -7.46.
`CC1(C2CCCC2)Cc2cc(OCC(=O)O)c(Cl)c(Cl)c2C1=O` (configuration not stated) showed a cFRET/donor change of 0.0296.
Work on `O=C(CCc1ccncc1)NNC(=O)N1Cc2ccccc2Oc2ccc(Cl)cc21` yielded a cFRET/donor change of 0.597.
`O=C1Nc2ccc(I)cc2/C1=C/c1cc(Br)c(O)c(Br)c1` gave a cFRET/donor change of -3.
In the case of `N[C@@H](CCCC(=O)O)C(=O)O` [L-2-aminoadipic acid], the cFRET/donor change is reported as -0.139.
`c1ccc(C2CN3CCSC3=N2)cc1` (single isomer, unassigned; (-)) [(-)-Tetramisole hydrochloride] was tested, and the cFRET/donor change was 0.472.
`C[C@]12C=CC(=O)C=C1CC[C@@H]1C2=CC[C@]2(C)[C@@H](C(=O)CN3CCN(c4cc(N5CCCC5)nc(N5CCCC5)n4)CC3)CC[C@@H]12` was tested, and the cFRET/donor change was -1.85.
`CCOc1ncc(S(=O)(=O)N2CCN(CC)CC2)cc1-c1nc(=O)c2nn(CCOC)c(CC)c2[nH]1` [Gisadenafil besylate salt] showed a cFRET/donor change of 0.0753.
Compound `O=C1CCCC(=O)C1C(=O)c1ccc(C(F)(F)F)cc1[N+](=O)[O-]` [Nitisinone] has a cFRET/donor change of 0.0147.
For `CCN(CC)C(C)CN1c2ccccc2Sc2ccccc21` (configuration not stated) [Ethopropazine hydrochloride], the cFRET/donor change was -0.00468.
In the case of `CN(C)CCCc1cc(C(=O)Nc2ccc(-c3ccncc3)cc2)ccc1O`, the cFRET/donor change is reported as 0.377.
Work on `OC[C@H]1O[C@@H](n2cnc3c(N[C@H]4CCC[C@@H]4O)ncnc32)[C@H](O)[C@@H]1O` yielded a cFRET/donor change of 0.476.
Work on `CCNC(=O)[C@H]1O[C@@H](n2cnc3c(N)nc(NCCc4ccc(CCC(=O)O)cc4)nc32)[C@H](O)[C@@H]1O` yielded a cFRET/donor change of -0.069.
`COc1cc(Nc2c(C#N)cnc3cc(OCCCN4CCN(C)CC4)c(OC)cc23)c(Cl)cc1Cl` [Bosutinib] showed a cFRET/donor change of 0.241.
`O=c1cc(-c2ccccc2)oc2c(O)c(O)ccc12` [7,8-Dihydroxyflavone hydrate] gave a cFRET/donor change of -0.0745.
Work on `O=C(O[C@@H]1C[C@@H]2C[C@H]3C[C@H](C1)N2CC3=O)c1c[nH]c2ccccc12` [Dolasetron mesylate hydrate] yielded a cFRET/donor change of 0.115.
Compound `N=C(N)NCCCCN` [Agmatine sulfate] has a cFRET/donor change of 0.125.
`COc1ccc(CCNc2nc(N3CCc4cc(OC)c(OC)cc4C3)c3cc(OC)c(OC)cc3n2)cc1OC` gave a cFRET/donor change of 0.14.
In the case of `CN(C)c1ccccc1CN1CCCN(Cc2ccccc2N(C)C)C1c1ccncc1`, the cFRET/donor change is reported as 0.598.
Work on `COc1cc(/C=C/C(=O)N2CCC=CC2=O)cc(OC)c1OC` [Piperlongumine] yielded a cFRET/donor change of -0.315.
Compound `O=C(Nc1ccccc1C(=O)NC1CCCCNC1=O)c1cc2ccccc2s1` (configuration not stated) has a cFRET/donor change of 0.384.
For `CN(C)C[C@H](O)Cn1c2ccc(Br)cc2c2cc(Br)ccc21` (racemic) [Wiskostatin], the cFRET/donor change was 0.951.
With `NS(=O)(=O)c1cc2c(cc1Cl)N=CNS2(=O)=O` [Chlorothiazide] the cFRET/donor change was 0.223.
`Cn1c(=O)c2nc[nH]c2n(C)c1=O` [Theophylline] was tested, and the cFRET/donor change was 0.334.
In the case of `CCCC(CCC)C(=O)O[C@H]1C[C@H]2CC[C@@H](C1)[N+]2(C)C` [Anisotropine methyl bromide], the cFRET/donor change is reported as 0.0542.
`O=P(O)(O)C(O)(Cn1ccnc1)P(=O)(O)O` [Zoledronic acid monohydrate] gave a cFRET/donor change of 0.239.
`Cn1c(=O)c(-c2c(Cl)cccc2Cl)cc2cnc(Nc3ccc(N4CCOCC4)cc3)nc21` showed a cFRET/donor change of -0.227.
In the case of `Cc1ccc(O)c(N=Nc2ccccc2)n1`, the cFRET/donor change is reported as 0.375.
`CCc1cncnc1N1CCN(Cc2nc3ccc(C(F)(F)F)cc3[nH]2)CC1` showed a cFRET/donor change of 0.351.
With `CC(N)(Cc1ccc(O)cc1)C(=O)O` (racemic) [DL-alpha-Methyl-p-tyrosine] the cFRET/donor change was -0.224.
For `Fc1ccc2[nH]c(CN3CCN(c4ccccn4)CC3)cc2c1`, the cFRET/donor change was 0.168.
`N#CC(=C(/N)Sc1ccccc1N)/C(C#N)=C(/N)Sc1ccccc1N` was tested, and the cFRET/donor change was 1.14.
`N#CC(C#N)=C(N)/C(C#N)=C/c1ccc(O)cc1` [Tyrphostin AG 112] showed a cFRET/donor change of 0.38.
`Cc1nc(C#Cc2cccnc2)cs1` [MTEP hydrochloride] gave a cFRET/donor change of 0.691.
`Cc1cc(Nc2ncc3cc(-c4c(Cl)cccc4Cl)c(=O)n(C)c3n2)ccc1F` showed a cFRET/donor change of -0.253.
Work on `CC[N+](CC)(CC)CCOc1ccc(/C=C/c2ccccc2)cc1` yielded a cFRET/donor change of 0.391.
Compound `O=C1NC(=O)/C(=C\c2ccc3nccnc3c2)S1` has a cFRET/donor change of 2.84.
`Cn1c(=O)c2[nH]c(-c3ccccc3)nc2n(C)c1=O` [1,3-Dimethyl-8-phenylxanthine] showed a cFRET/donor change of -1.5.
`CCCCCCCCCCCCCCC[C@H](O)[C@H](N)CO` (racemic) [DL-erythro-Dihydrosphingosine] was tested, and the cFRET/donor change was 0.48.
`CCCCCCCCCCCCCCCC(=O)OC[C@H](COP(=O)(O)OCCNC(=O)[C@H](C)NC(=O)CC[C@@H](NC(=O)[C@H](C)NC(=O)[C@@H](C)O[C@H]1[C@H](O)[C@@H](CO)OC(O)[C@@H]1NC(C)=O)C(N)=O)OC(=O)CCCCCCCCCCCCCCC` (some centres not stated) [Mifamurtide] showed a cFRET/donor change of -0.0931.
Compound `CN1[C@@H]2CC[C@H]1C[C@@H](OC(c1ccccc1)c1ccccc1)C2` [Benztropine mesylate] has a cFRET/donor change of 0.586.
`COc1ccc(CCn2nnnc2C2(c3ccc(C)cc3)CC2)cc1` [Mephetyl tetrazole] showed a cFRET/donor change of 0.388.
